TGFb SMAD3 inh: qHTS for Inhibitors of TGF-b; Potency, µM (titrated, usually from 46.1 µM), hits mostly inhibitors; hit rate 1.2% among 410,000; HepG2 CAGA-GFP TGF-b/SMAD3 reporter, GFP fluorescence, 18 h; TGF-beta stimulated, 500 pg/mL final; AID 588855, 2011; further: nearly all actives have a fitted effect of over 65% in size
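HEPG2 CAGA-GFP cells (1000/well, DMEM with 1% FBS) were pre-incubated 2 h at 37 degrees C, given compound by pin tool, then stimulated with TGF-beta at 500 pg/mL final for 18 h before per-cell GFP fluorescence imaging.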
HepG2 tox: qHTS for Inhibitors of TGF-b: Cytotox Counterscreen. HepG2 CAGA-GFP viability, ATP luminescence, 18 h. hit rate 0.76% among 410,000. Potency, µM (top dose mostly 46.1 µM), most hits filed as cytotoxic
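CellTiter-Glo luminescence gave cytotoxicity after 18 hours at 37 degrees C. The cells were HepG2 CAGA-GFP in 1% FBS DMEM, stimulated with 500 pg/mL TGF-beta after compound addition. %Activity was normalised to no-cell wells (complete cell-killing) and DMSO (no toxicity), and curves were fitted and classified.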
ATXN2 expr inh: Primary qHTS for Inhibitors of ATXN expression | HEK-293 ATXN2-luciferase reporter, luminescence, 24 h | Potency, µM (top dose mostly 57 µM), usual class: inhibitors | hit rate 0.72% among 360,000 | AID 1745845, 2022; further: nearly all actives have a fitted effect of over 55% in size
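qHTS (up to 57 uM final) was run with 24 h compound exposure of reporter cells at 37 °C. Each well was multiplexed: SteadyGlo luminescence measured ATXN2-luciferase expression after a fluorogenic Gly-Phe-AFC viability readout (25 uM final).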
ATXN viability: Viability Counterscreen for Primary qHTS for Inhibitors of ATXN expression; S2 cells (HEK-293 line with an ATXN2-luciferase reporter) viability, CellTiter-Fluor protease fluorescence, 24 h; Potency, µM (highest dose often 56.7 µM), actives largely listed as cytotoxic; hit rate 0.49% among 400,000; further: nearly all actives have a fitted effect of over 40% in size
ALOX12 inh: Primary qHTS assay for inhibitors of human arachidonate 12S-lipoxygenase (ALOX12): Round 2; purified 12hLO, xylenol orange hydroperoxide absorbance; Potency, µM (doses to about 108 µM), most hits filed as inhibitors; hit rate 1.1% among 580,000; AID 1671190, 2021
Target sequence (P18054 whole entry, looked up): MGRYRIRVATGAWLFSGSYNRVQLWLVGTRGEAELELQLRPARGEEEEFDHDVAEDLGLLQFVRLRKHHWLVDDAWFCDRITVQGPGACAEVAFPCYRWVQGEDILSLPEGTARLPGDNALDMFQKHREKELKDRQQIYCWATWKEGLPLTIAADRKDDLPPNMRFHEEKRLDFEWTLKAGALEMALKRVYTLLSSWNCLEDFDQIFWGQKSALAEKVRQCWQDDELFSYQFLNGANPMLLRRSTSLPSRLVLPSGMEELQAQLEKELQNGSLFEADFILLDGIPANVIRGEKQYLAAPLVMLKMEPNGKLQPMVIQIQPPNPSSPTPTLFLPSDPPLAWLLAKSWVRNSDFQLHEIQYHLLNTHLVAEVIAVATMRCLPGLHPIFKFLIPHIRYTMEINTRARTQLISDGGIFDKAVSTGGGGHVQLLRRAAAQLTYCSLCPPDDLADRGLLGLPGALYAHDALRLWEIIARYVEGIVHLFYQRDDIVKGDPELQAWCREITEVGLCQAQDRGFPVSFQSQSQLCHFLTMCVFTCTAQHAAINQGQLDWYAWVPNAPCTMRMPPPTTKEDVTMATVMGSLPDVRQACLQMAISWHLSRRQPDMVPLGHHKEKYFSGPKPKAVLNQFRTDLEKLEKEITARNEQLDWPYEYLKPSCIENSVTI
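Purified human 12hLO at 150 nM in 25 mM Hepes, 0.01% Triton X-100, pH 7.0, preincubated 15 min at room temperature with compound. Reaction started with 40 uM arachidonic acid, 30 min at room temperature. Hydroperoxide measured by Fe-xylenol orange, 573/405 nm absorbance ratio.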
Of the large screens only hits and unclear results are named; the others gave an inactive call. Hits are enriched below; roughly 2.7% of the tested compounds scored in any of these assays. The call rests on the fitted dose curve; in most records, active means well fitted curve in the direction sought with a large enough effect; inconclusive means small, poorly fitted or top-dose-only effect, or another doubt; inactive means no such curve, though single readings can be large; an effect the other way counts as inactive or inconclusive.

COc1ccc(C(CCNCc2ccc(N(C)C)cc2)C(C)C)cc1 (configuration not stated)	TGFb SMAD3 inh inconclusive, HepG2 tox 10µM, ATXN viability inconclusive, ALOX12 inh inconclusive (no result: ATXN2 expr inh)
COc1cc(/C=N/O)cc(Br)c1OCc1ccc(C(=O)O)cc1	none (no result: TGFb SMAD3 inh, HepG2 tox, ATXN2 expr inh, ATXN viability)
CCCCC(O)(c1ccc(OC)cc1)C(CN1CCOCC1)c1ccccc1 (configuration not stated)	ATXN2 expr inh inconclusive, ALOX12 inh inconclusive
CC(C)C(=O)Nc1ccc(NC(=O)CC(C)(C(=O)O)c2ccccc2)cc1 (configuration not stated)	none (no result: TGFb SMAD3 inh, HepG2 tox, ATXN2 expr inh, ATXN viability)
Cc1ccc(Cn2nc(C)c(NC(=O)CSc3nc4c(c(C(F)(F)F)n3)CCc3ccccc3-4)c2C)cc1	ATXN2 expr inh inconclusive (no result: ATXN viability)
CCN(CC)CCN1CCN(c2cncc(-c3ccc4ccccc4c3)n2)CC1	TGFb SMAD3 inh inconclusive, HepG2 tox 13µM, ATXN viability inconclusive, ALOX12 inh inconclusive
CC(=O)OCC1(C)CN(c2ccccc2)NC1=O (configuration not stated)	ALOX12 inh 40µM (no result: ATXN2 expr inh)
OC(CC#CCN1CCCCCC1)(c1ccccc1)c1ccc(-c2ccccc2)cc1 (configuration not stated)	ALOX12 inh 18µM (no result: TGFb SMAD3 inh, HepG2 tox, ATXN2 expr inh, ATXN viability)
COc1ccc2[nH]c3c(c2c1)CCNC31CCN(C(=O)C2CCC2)CC1	none (no result: TGFb SMAD3 inh, HepG2 tox, ATXN2 expr inh, ATXN viability)
COc1ccccc1NS(=O)(=O)c1cc(NC(=S)NCCN2CCOCC2)ccc1N1CCOCC1	ALOX12 inh 50µM
CC(C)CC1=NN2C(=N)/C(=C\c3coc4ccccc4c3=O)C(=O)N=C2S1	ALOX12 inh inconclusive
C/C(=N\NC(=S)NCc1ccccc1)c1ccc(C#N)cc1	none
COc1ccc2ccc3c(c2c1)N=C[C@]1(O3)N(C)c2ccccc2C1(C)C	TGFb SMAD3 inh inconclusive, HepG2 tox 6.3µM, ALOX12 inh inconclusive
O=C(CCCN1C(=O)/C(=C/c2ccccc2Cl)SC1=S)NNC(=O)c1ccc(Cl)cc1Cl	ATXN2 expr inh 2.5µM
OC(COc1cccc2ccccc12)CN1CCCC1 (configuration not stated)	none
Cc1nc2ccc(Cl)cc2cc1C(=O)NCc1cccnc1-n1cncn1	none (no result: TGFb SMAD3 inh, HepG2 tox, ATXN2 expr inh, ATXN viability)
COc1ccccc1NS(=O)(=O)c1cc(NC(=O)C(C)(C)C)ccc1N1CCOCC1	none
COc1ccc(Br)cc1/C=N/NC(=O)c1ccc(COc2ccc3c(c2)CCC3)o1	none
O=C1C=C(Nc2ccccc2C(=O)O)c2ccccc2C1=O	TGFb SMAD3 inh inconclusive, HepG2 tox 16µM, ALOX12 inh inconclusive
CCC(=O)Nc1ccc2nc(SCc3ccc(F)cc3)sc2c1	ALOX12 inh 14.1µM (no result: TGFb SMAD3 inh, HepG2 tox, ATXN2 expr inh, ATXN viability)
Cc1ccsc1/C=N/NC(=O)c1cccc2ccccc12	none (no result: TGFb SMAD3 inh, HepG2 tox, ATXN2 expr inh, ATXN viability)
CCC(C)N(CCNC(=O)c1ccc2c(c1)NC(=O)c1ccccc1S2)C1CCCCC1 (configuration not stated)	TGFb SMAD3 inh inconclusive, HepG2 tox 11.2µM, ATXN2 expr inh inconclusive, ATXN viability inconclusive
N#C/C(=C/c1ccc(F)cc1)S(=O)(=O)c1ccccc1	none
COC(=O)C1=C(C(=O)OC)C(c2cc(Cl)ccc2O)c2sc(=O)[nH]c2S1 (configuration not stated)	TGFb SMAD3 inh inconclusive (no result: ALOX12 inh)
CCn1nc(C(=O)Nc2ccc(OCC(N)=O)cc2)c2ccccc2c1=O	none (no result: TGFb SMAD3 inh, HepG2 tox, ATXN2 expr inh, ATXN viability)
N#CC(C#N)=NNc1ccc2cn[nH]c2c1	TGFb SMAD3 inh inconclusive, ATXN2 expr inh inconclusive, ATXN viability 15.8µM, ALOX12 inh inconclusive
C=CCN1C(c2ccc(Br)cc2)=CS/C1=C(\C#N)c1nnc(N2CCOCC2)n1-c1ccccc1	ALOX12 inh 39.8µM
Oc1ccc(/C=N/Nc2nc(-c3cccnc3)nc3ccccc23)c(O)c1	TGFb SMAD3 inh inconclusive
CCOc1ccccc1Nc1cc(C)nc2nc(C)nn12	ALOX12 inh 5.6µM
CN1OC[C@@H]2CN(Cc3ccccc3)[C@H](c3cccc(-c4ccc(C#N)cc4)c3)C[C@@H]21	TGFb SMAD3 inh 10µM
O=C(N[C@H]1CCC(=O)N(CCSc2ccc(Br)cc2)CC1)OCc1ccccc1	TGFb SMAD3 inh 7.08µM, ATXN2 expr inh inconclusive, ATXN viability 28.2µM, ALOX12 inh inconclusive
O=C(COc1ccc(Cl)cc1)NC1CCc2n[nH]c(=O)n2CC1 (configuration not stated)	none (no result: TGFb SMAD3 inh, HepG2 tox, ATXN2 expr inh, ATXN viability)

Bioassay records: PubChem, National Center for Advancing Translational Sciences (NCATS)
